We go through 67 molecules from PubChem BioAssay AID1063 (University of Pittsburgh Molecular Library Screening Center, 2008).

Several values for one entry are separate records, joined by “and”; a condition that tells them apart may be missing. Equal values may be shown once. The campaign covered roughly 200,000 compounds. About 18,000 (9%) were called active. This is one part of a sample in which actives are shown more often than they occur. Rule as the data show it: active = inhibition above about 50%; inactive = the rest.

What is called inhibition is the drop in the measured response relative to a control, in per cent.

The assay in a line: antileishmanial activity against promastigotes – primary screen (AID 1063).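 Also: promastigotes grown with compound for 44 hours at 28 °C.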 Conditions: Leishmania major promastigotes, resazurin fluorescence viability; at 10 µM; active compounds read high. (In general: The colour change of resazurin is a common sign of viable cells or microbes.)
As to `COc1ccc(C/C(C)=N/NC(=O)c2ccncc2)cc1`, the inhibition is -6.69% (inactive).

For `O=C(O)c1cccc(NC(=S)N/N=C/c2c[nH]c3ccccc23)c1`, the inhibition is -4.34% (inactive). The value for `Cc1nnc(SCC(=O)NCc2ccccc2)s1` was -9.92% (inactive); that for `COc1cc2sc(C)nc2cc1C` was -0.96% (inactive). The value for `CC(C)c1nc(N2CCOCC2)c(C#N)c2c1COC(C)(C)C2` was 4.48% (inactive); that for `O=C(Nc1cccnc1)c1ccc(Cl)c([N+](=O)[O-])c1` was 1.22% (inactive); that for `Cc1cc(=O)oc(C)c1C(=O)NCCN(C)Cc1ccccc1` was 9.38% (inactive). With `COc1ccc(CCNC(=O)CCn2c(=O)c3ccccc3n(CC(=O)NCC3CCCO3)c2=O)cc1OC` (configuration not stated), the inhibition was -3.03% (inactive).

Regarding `S=C(NN=C1CCN(Cc2ccccc2)CC1)NC1CCCCC1`, the inhibition was -4.71% (inactive). For `CCC(C)(C(=O)Nc1ccccc1C)N(C(=O)CNC(C)=O)c1ccc(C)cc1` (configuration not stated), the inhibition was -4.62% (inactive).

With `COc1cc(/C=C/C2=CC(C)(C)NC(=S)N2)cc(OC)c1OC`, the inhibition is 0.1% (inactive). For `O=C(CN1CCN(C/C=C/c2ccccc2)CC1)Nc1ccc(F)cc1F`, the inhibition was 77.3% (active).

Turning to `COCCN(CCOC)C(=S)Nc1ccccc1Cl`, the inhibition is -4.19% (inactive). With `COc1cccc(C(=O)N2CCCC(CCC(=O)NCc3ccc(F)c(F)c3)C2)c1` (configuration not stated), the inhibition is 6.37% (inactive). Consider `CCC(=O)Nc1cc(C(F)(F)F)ccc1N1CCCC1`, for which the inhibition is -2.29% (inactive). Regarding `O=C(Cc1ccccc1)NCc1ccc(F)cc1`, the inhibition was -4.83% (inactive). For `Cc1ccc(-n2ncc3c2ncn2nc(-c4ccco4)nc32)c(C)c1`, the inhibition is -2.03% (inactive). The value for `COC(=O)c1c(C)[nH]c(C)c1-c1ccc([N+](=O)[O-])cc1` was 12.6% (inactive); that for `COc1ccc(/C=C2\CCc3ccccc3C2=O)c(OC)c1OC` was 8.72% (inactive); that for `COC(=O)CSc1nc(C2CC2)nc2ccccc12` was -7.75% (inactive).

With `CCOC(=O)/C(C#N)=C/c1cn(CCC(=O)O)nc1-c1ccc(Br)cc1`, the inhibition was -8.02% (inactive). With `Oc1ccc(Br)cc1C=Nc1ccc2[nH]ncc2c1`, the inhibition was -4.98% (inactive). The result for `Cc1noc(C)c1CCC(=O)O` reads -0.11% (inactive); that for `CC(=O)c1c(C)[nH]c(C(=O)OCC(=O)Nc2cc(S(=O)(=O)N3CCCCC3)ccc2C)c1C`, 95.4% (active); that for `O=C(c1ccc2c(c1)C(=O)N(c1ccc(Cl)cc1)C2=O)N1CCN(c2ccccn2)CC1`, -5.18% (inactive). Consider `Cc1cc([N+](=O)[O-])ccc1NCc1cccc([N+](=O)[O-])c1`, for which the inhibition was -1.47% (inactive). The result for `N#C/C(=C/c1cccc([N+](=O)[O-])c1)c1nnc2n1CCCCC2` reads 81.3% (active).

On to `Cc1ccc(-c2nc3c(cnn3-c3ccccc3)c(=O)o2)cc1`, for which the inhibition is -4.66% (inactive). In the case of `COc1ccc(C(=O)N/N=c2\oc3ccccc3cc2C(N)=O)cc1`, the inhibition was 10.2% (inactive).

Turning to `O=C(CCCc1ccccc1)NCc1ccccc1`, the inhibition is -8% (inactive). Turning to `O=C(C(Cc1ccccc1)n1cccc1)N1CCN(C2CCCCC2)CC1` (configuration not stated), the inhibition was 83% (active). For `C/C(=N\NC(=O)Cc1ccc(F)cc1)c1ccc(F)cc1`, the inhibition was -7.37% (inactive). Take `COc1ccc(OC)c(C2C3=C(N=c4s/c(=C\c5cccc(O)c5)c(=O)n42)c2ccccc2CC3)c1` (configuration not stated): the inhibition was 75.7% (active). As to `COc1ccc(NS(=O)(=O)c2ccc(NC(=S)NC(=O)CC(C)C)cc2)cc1`, the inhibition is 96.7% (active). For `CCc1ccccc1N(CC(=O)NCCSCc1ccco1)S(C)(=O)=O`, the inhibition is -4.33% (inactive). The value for `CCOC(=O)N1CCN(C(=O)c2ccccc2N(Cc2ccccc2)S(=O)(=O)c2ccc(OC)cc2)CC1` was 43.4% (inactive); that for `Cc1ccc2c(C(=O)CN3CCCC3)c(C)[nH]c2c1` was 8.69% (inactive). `CC(C)CC(=O)NC(=S)NNC(=O)c1cccc([N+](=O)[O-])c1`: the inhibition was 7% (inactive). Take `CCOC(=O)C1=C(CNC2CCCCC2)NC(=O)NC1c1cc(C)ccc1C` (configuration not stated): the inhibition was 47.4% (inactive). The result for `COc1cccc(CN(C)CC(=O)Nc2ccccc2C(=O)Nc2ccccc2)c1` reads 16.9% (inactive). Turning to `Cc1ccc(C(=O)NC(=S)NCCN2CCOCC2)cc1`, the inhibition was 65.4% (active). As for `O=C(/C=C/c1ccc([N+](=O)[O-])cc1)NCCSCc1ccco1`, the inhibition is 62.9% (active).

As to `Cc1ccc(S(=O)(=O)Nc2nc(N)n(-c3ccccc3)n2)cc1`, the inhibition was -11% (inactive). As for `CS(=O)(=O)N(CC(=O)N1CCN(Cc2ccc3c(c2)OCO3)CC1)c1ccc2c(c1)OCO2`, the inhibition was -5.11% (inactive). With `COc1ccc(CSc2nc(N3CCOCC3)c3c(c2C#N)CC(C)(C)OC3)cc1`, the inhibition was 66.8% (active).

Take `CN(C)c1nnnn1-c1ccc(Cl)cc1`: the inhibition is 2.19% (inactive). The result for `Cc1nc(N)c(Br)c(C)c1Br` reads 1.28% (inactive); that for `CC1CCCC(C)N1/N=C/c1ccccc1OC(F)F` (configuration not stated), -3.94% (inactive).

For `Cc1ccc(C(=O)C[n+]2cc(-c3ccccc3)n3c2CCCCC3)cc1`, the inhibition was 101% (active) and 100% (active). As for `COc1ccc2c(c1)CCC/C2=N\OC(=O)c1ccccc1F`, the inhibition is -7.06% (inactive). Take `CC(=O)C1(C)N(O)C(C)(C)C(c2cccs2)=[N+]1[O-]` (configuration not stated): the inhibition is -4.97% (inactive). Consider `COc1ccc(-c2nnc3ccc(SCc4ccccc4)nn23)cc1`, for which the inhibition was -3.51% (inactive). The value for `CC(=O)n1cc([C@@H]2C=C(C(=O)N3CCN(Cc4ccc5c(c4)OCO5)CC3)O[C@H](OCc3ccc(CO)cc3)C2)c2ccccc21` was 78.9% (active).

As to `c1ccc2[nH]c(-c3nc4ccccc4[nH]3)nc2c1`, the inhibition was 33.9% (inactive). For the molecule `Cn1ncc2c(Nc3cccc4ccccc34)ncnc21`, the inhibition is -6.4% (inactive). Regarding `CCOc1ccccc1Nc1ccc(C(=O)O)cc1[N+](=O)[O-]`, the inhibition was -1.36% (inactive). As to `O=C(CN1CCCCCC1)NCCN1C(=O)S/C(=C\c2ccccc2Cl)C1=O`, the inhibition is 1.89% (inactive).

In the case of `Cc1nn(Cc2ccc(Cl)cc2)c(Cl)c1/C=N/NC(=O)CNc1ccccc1F`, the inhibition is 8.05% (inactive). Take `CC1=NN(C(=O)CCCc2ccccc2)C(O)(C(F)(F)F)C1` (configuration not stated): the inhibition was -11.2% (inactive). As for `O=C(C[n+]1ccccc1)N/N=C/c1ccc(O)cc1`, the inhibition is -6.86% (inactive). As to `CCc1cccc2c(C=C(C#N)C#N)cn(CC(=O)N3CCCCC3)c12`, the inhibition was 78% (active). Consider `Cc1c(-c2nn(C)c(=O)c3ccccc23)oc2ccc(F)cc2c1=O`, for which the inhibition is 94.9% (active). Regarding `CC(=O)Nc1cccc([N+](=O)[O-])c1`, the inhibition was -0.87% (inactive). In the case of `CCN(CC)S(=O)(=O)c1ccc(Cl)c(NC(=O)c2ccncc2)c1`, the inhibition is 19.7% (inactive). Take `CN(C)/C=C(/C(=O)c1ccccc1Cl)S(C)(=O)=O`: the inhibition is 3.15% (inactive). As for `C/C(=N\NC(=O)COc1c(C)cccc1C)c1cccs1`, the inhibition was 2.87% (inactive). Take `CC(=O)Nc1ccc(Sc2ccccc2C(=O)N2CCCC2)cn1`: the inhibition was -4.22% (inactive).
